# Source: the supplement of paper PMC6555819
# Key:
# Assay in all cases: PBM binding z-score (relative to random genomic background probes); higher = stronger binding; sequences stand for … in GC…GCGATTGACAGCGTAGAATGAAGG
# [1] = system: FXR:RXRa (NR concentration 270 nM, RXRa partner concentration 90 nM)
# Procedure, shortened: (§1)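 For binding z-scores, the reference was random background probes on custom Agilent 4×180K protein-binding microarrays. These arrays were incubated 1 h with ligand-free nuclear receptor dimers in PBS pH 7.4, 2% milk, 0.02% Triton X-100, 1 mM DTT, 0.2 mg/mL BSA and 0.4 mg/ml salmon testes DNA. Fluorescence was scanned after antibody detection of each partner (one per run) and regression-normalized.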
# [2] = system: LXRa:RXRa (NR concentration 270 nM, RXRa partner concentration 90 nM)
# Procedure, shortened: as §1
# [3] = system: LXRa homodimer (NR concentration 270 nM)
# Procedure, shortened: as §1
# [4] = system: LXRb:RXRa (NR concentration 270 nM, RXRa partner concentration 90 nM)
# Procedure, shortened: as §1
# [5] = system: LXRb homodimer (NR concentration 270 nM)
# Procedure, shortened: as §1
# [6] = system: PPARa:RXRa (NR concentration 270 nM, RXRa partner concentration 90 nM)
# Procedure, shortened: as §1
# [7] = system: PPARg:RXRa (NR concentration 180 nM, RXRa partner concentration 90 nM)
# Procedure, shortened: as §1
# [8] = system: PPARg:RXRa 270nM:90nM, anti-RXR (NR concentration 270 nM, RXRa partner concentration 90 nM)
# Procedure, shortened: as §1
# [9] = system: PPARg:RXRa 30nM:10nM, anti-RXR (NR concentration 30 nM, RXRa partner concentration 10 nM)
# Procedure, shortened: as §1
# [10] = system: PPARg:RXRa 90nM:30nM, anti-RXR (NR concentration 90 nM, RXRa partner concentration 30 nM)
# Procedure, shortened: as §1
# [11] = system: PPARg:RXRa DBDmut IVT, anti-RXR (DBD mutation: RXRa K156A/R161A, NR concentration 270 nM, RXRa partner concentration 90 nM)
# Procedure, shortened: as §1
# [12] = system: PPARg:RXRa IVT, anti-PPARg (NR concentration 270 nM, RXRa partner concentration 90 nM)
# Procedure, shortened: as §1
# [13] = system: PPARg DBDmut:RXRa IVT, anti-PPARg (DBD mutation: PPARg1 K132A/R137A, NR concentration 270 nM, RXRa partner concentration 90 nM)
# Procedure, shortened: as §1
# [14] = system: PPARg DBDmut IVT, anti-PPARg (DBD mutation: PPARg1 K132A/R137A, NR concentration 270 nM)
# Procedure, shortened: as §1
# [15] = system: PPARg homodimer (NR concentration 180 nM)
# Procedure, shortened: as §1
# [16] = system: PXR:RXRa (NR concentration 270 nM, RXRa partner concentration 90 nM)
# Procedure, shortened: as §1
# [17] = system: PXR homodimer (NR concentration 270 nM)
# Procedure, shortened: as §1
# [18] = system: RARa:RXR (NR concentration 270 nM, RXRa partner concentration 90 nM)
# Procedure, shortened: as §1
# [19] = system: RARa homodimer (NR concentration 270 nM)
# Procedure, shortened: as §1
# [20] = system: RARb:RXRa (NR concentration 270 nM, RXRa partner concentration 90 nM)
# Procedure, shortened: as §1
Sequence,PBM binding z-score [1],PBM binding z-score [2],PBM binding z-score [3],PBM binding z-score [4],PBM binding z-score [5],PBM binding z-score [6],PBM binding z-score [7],PBM binding z-score [8],PBM binding z-score [9],PBM binding z-score [10],PBM binding z-score [11],PBM binding z-score [12],PBM binding z-score [13],PBM binding z-score [14],PBM binding z-score [15],PBM binding z-score [16],PBM binding z-score [17],PBM binding z-score [18],PBM binding z-score [19],PBM binding z-score [20]
CCAGACAGGTGAGAAGGCAACTCAGCCTCGATTA,0.0587,-0.0895,-0.234,-0.403,-0.663,0.376,0.575,0.793,-0.21,0.329,0.42,0.413,-0.447,-0.637,0.166,-0.0948,-0.133,-0.209,0.0696,0.272
CGTCCAAGGTCGAGGTCAGTGAAAGAGACTCGAA,4.56,3.15,0.186,2.74,-0.695,4.31,2.53,3.25,0.231,1.81,1.1,2.35,-1.04,-1.22,1.43,3.59,0.491,3.61,-0.0434,4.39
TGAATGAGCTTAAAGATCAGGGAACGTGGCGTCG,-0.0785,-0.405,-0.642,-0.65,-0.626,-0.428,0.39,0.417,-0.0177,0.152,-0.909,-0.722,-0.0715,-0.43,-0.49,-0.508,-0.697,-0.284,-0.372,-0.351
CGAACTAGGTCAGAACACGACAGTGAAGGATGAT,1.16,0.462,-0.145,0.53,-0.0845,3.26,5.4,4.53,1.68,3.56,7.06,7.2,1.44,1.71,1.06,0.221,0.0475,0.721,0.743,2.84
CGAACTAGTTCATTGACAGGACAGTGAATAGTAA,0.24,0.585,0.0589,0.212,-0.317,0.375,0.284,0.0577,-0.0865,-0.122,0.941,0.504,0.647,0.333,0.0581,1.09,0.739,0.372,0.437,1.25
AGAACGAGGGCAATGTGTTGATAGCACGGGTGGC,0.748,0.456,-0.316,0.0585,-0.324,1.47,1.55,1.19,0.0423,0.712,3.49,2.88,0.318,-0.0765,0.0511,0.325,0.276,0.248,-0.364,2.05
CCTATTGGGCCAAGGTCATTGATCAGTCAAAGCA,3.16,2.92,0.821,2.85,-0.34,3.83,2.79,3.83,1.37,3.21,1.98,2.52,-0.54,0.103,2.09,3.72,1.21,3.94,0.101,3.33
